Laboratory results: PubChem BioAssay (NCATS)
Where “and” joins values, the source holds several entries; their conditions need not be identical. Equal entries are not always repeated. Inconclusive results are not listed. A call without a number means that no potency is given here. Calls of active or inactive are those of the source. Unless noted, the call rests on the fitted dose curve; in most records, active means well fitted curve in the direction sought with a large enough effect; inconclusive means small, poorly fitted or top-dose-only effect, or another doubt; inactive means no such curve, though single readings can be large; an effect the other way counts as inactive or inconclusive.

Tests used:
[1] = molecular target: Lysosomal acid glucosylceramidase (Homo sapiens) (UniProt P04062); assay: Glucocerebrosidase-p2 (AID 348; in the data active means potency below about 10 µM; further: potency means the concentration at half of the fitted maximal effect); settings: purified GBA, blue fluorogenic substrate, 40 min
Method in brief: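 Normal human glucocerebrosidase (0.2 nM) with blue fluorogenic substrate (80 uM final) in citrate/phosphate pH 5.9 with 10mM sodium taurocholate, 0.01% tween-20; 40 min RT, NaOH/glycine stop; fluorescence Ex 365/Em 440; AC50 from a titration from 0.6 nM upwards.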

[2] = AP1 Signaling Pathway (AID 357; active means well fitted curve in either direction with a large enough effect, not every such curve was filed as active;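 further: ME-180 reporter cells stimulated with EGF at its EC50 level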); settings: ME-180 AP-1-bla reporter, EGF-induced, beta-lactamase ratio, 5 h; at 7.69 µM (top of the series) unless noted
Method in brief: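 Cells are seeded overnight, exposed to compound titrations and an EC50 level of EGF for 5 hours at 37 °C, then loaded with CCF4 dye for 2.5 hours. Beta-lactamase activity under the AP-1 element is read as a blue/green ratio.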

[3] = molecular target: Cytochrome P450 1A2 (Homo sapiens) (UniProt P05177); assay: p450-cyp1a2 (AID 410; calls by dose curve; further: potency means the concentration at half of the fitted maximal effect)
Method in brief: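 O-Demethylation of luciferin 6' methyl ether by human CYP1A2 is monitored as luciferase luminescence. Substrate sits at Km (100uM); enzyme is 20nM. Values are scaled to 57 uM furafylline as maximal inhibition.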

[4] = NFAT Signaling Pathway (AID 444; active means well fitted curve in either direction with a large enough effect, not every such curve was filed as active;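 further: carbachol stimulus at about its EC50 of 1 µM final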); settings: Jurkat NFAT-bla M1, carbachol, beta-lactamase ratio, 5 h; at 7.69 µM (top of the series) unless noted
Method in brief: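 Read-out: CCF4 FRET ratio (460 nm/530 nm) after 1 h RT dye loading, used for %activity and AC50 from titration series. Cells: Jurkat NFAT-β-lactamase/M1 line, treated with compound plus 1 uM carbachol for 5 h, 37 °C.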

[5] = Stat Signaling Pathway (AID 446; active means well fitted curve in either direction with a large enough effect, not every such curve was filed as active;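 further: ME-180 cervical cancer cells given 40 pM IL-6 alongside compound; SIE-controlled beta-lactamase reporter measured as 460/530 nm FRET emission ratio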); settings: ME-180 (cervical carcinoma) SIE beta-lactamase reporter, IL-6 stimulated, 5 h; at 7.69 µM (top of the series) unless noted
Method in brief: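 Emission at 460 and 530 nm (excitation 405 nm) reports SIE-controlled beta-lactamase in ME-180 cells. Cells received compound with 40 pM IL-6 for 5 hrs at 37 C; data scaled between 300 pM IL-6 and 125 nM JAK-inhibitor controls.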

[6] = molecular target: Glucocorticoid receptor (Homo sapiens) (UniProt P04150); assay: GR-GFP Redistribution (AID 450;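 active means compounds whose dose series gives a full or clear partial fitted curve of increased nuclear translocation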; further: potency means the concentration at half of the fitted maximal effect); settings: U2OS GR-GFP nuclear translocation, laser cytometry, 2 h
Sequence of Glucocorticoid receptor (Homo sapiens) (P04150 whole entry, looked up, the tested form may be a part): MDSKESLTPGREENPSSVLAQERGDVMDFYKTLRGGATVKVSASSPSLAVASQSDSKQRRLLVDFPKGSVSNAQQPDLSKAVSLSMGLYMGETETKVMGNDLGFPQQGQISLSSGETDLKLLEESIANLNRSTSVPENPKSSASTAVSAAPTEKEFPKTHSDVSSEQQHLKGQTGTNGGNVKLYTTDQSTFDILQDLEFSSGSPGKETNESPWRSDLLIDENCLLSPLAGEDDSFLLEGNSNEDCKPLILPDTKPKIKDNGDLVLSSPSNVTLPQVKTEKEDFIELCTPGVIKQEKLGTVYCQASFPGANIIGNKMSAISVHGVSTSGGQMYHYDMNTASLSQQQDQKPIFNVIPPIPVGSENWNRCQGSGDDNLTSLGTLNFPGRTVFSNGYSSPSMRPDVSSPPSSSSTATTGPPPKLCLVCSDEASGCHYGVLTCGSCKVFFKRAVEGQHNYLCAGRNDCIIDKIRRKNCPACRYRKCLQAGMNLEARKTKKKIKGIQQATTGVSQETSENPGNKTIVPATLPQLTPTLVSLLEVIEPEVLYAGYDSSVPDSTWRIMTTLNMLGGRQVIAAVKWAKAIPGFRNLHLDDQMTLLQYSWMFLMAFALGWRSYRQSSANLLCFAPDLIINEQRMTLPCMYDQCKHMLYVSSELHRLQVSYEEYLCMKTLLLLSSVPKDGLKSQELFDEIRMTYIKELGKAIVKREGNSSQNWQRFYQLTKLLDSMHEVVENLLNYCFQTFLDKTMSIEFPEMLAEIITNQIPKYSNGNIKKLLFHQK

[7] = molecular target: Glucocorticoid receptor (Homo sapiens) (UniProt P04150); assay: GR-EFC Redistribution (AID 451; calls by dose curve; further: potency means the concentration at half of the fitted maximal effect); settings: CHO-K1 GR-EFC translocation, beta-gal luminescence, 2 h
Method in brief: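 Translocation of GR-ED fusion to nuclear EA restores b-gal, read by luminescence after 1 h room-temperature detection. Engineered CHO-K1 biosensor cells, 1,000/well, exposed 2 h at 37 C to titrations up to 46 uM final.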

[8] = molecular target: Mitogen-activated protein kinase 10 (Mus musculus) (UniProt Q61831); assay: JNK3 AlphaScreen Assay (AID 530; active means well fitted curve in either direction with a large enough effect, not every such curve was filed as active;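 further: kinase came from lysate of stimulated human HepG2 cells; signal reports phosphorylation of biotinylated GST-cJun 1-79 at Ser73 with 10 µM ATP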)
Method in brief: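 qHTS titrations with 15 min compound pre-incubation before adding ATP (10 uM final). Read-out: AlphaScreen of Ser73-phosphorylated biotin-GST-cJun using HepG2 lysate JNK3 activated by IL-1β and TNFα.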

[9] = molecular target: 3',5'-cyclic-AMP phosphodiesterase 4B (Homo sapiens) (UniProt Q07343); assay: qHTS Assay for Inhibitors of PDE-IV (AID 607; active means well fitted activation curve with a large enough effect in the main read-out, with a control signal flat, not every such curve was filed as active)
Sequence of 3',5'-cyclic-AMP phosphodiesterase 4B (Homo sapiens) (Q07343 whole entry, looked up): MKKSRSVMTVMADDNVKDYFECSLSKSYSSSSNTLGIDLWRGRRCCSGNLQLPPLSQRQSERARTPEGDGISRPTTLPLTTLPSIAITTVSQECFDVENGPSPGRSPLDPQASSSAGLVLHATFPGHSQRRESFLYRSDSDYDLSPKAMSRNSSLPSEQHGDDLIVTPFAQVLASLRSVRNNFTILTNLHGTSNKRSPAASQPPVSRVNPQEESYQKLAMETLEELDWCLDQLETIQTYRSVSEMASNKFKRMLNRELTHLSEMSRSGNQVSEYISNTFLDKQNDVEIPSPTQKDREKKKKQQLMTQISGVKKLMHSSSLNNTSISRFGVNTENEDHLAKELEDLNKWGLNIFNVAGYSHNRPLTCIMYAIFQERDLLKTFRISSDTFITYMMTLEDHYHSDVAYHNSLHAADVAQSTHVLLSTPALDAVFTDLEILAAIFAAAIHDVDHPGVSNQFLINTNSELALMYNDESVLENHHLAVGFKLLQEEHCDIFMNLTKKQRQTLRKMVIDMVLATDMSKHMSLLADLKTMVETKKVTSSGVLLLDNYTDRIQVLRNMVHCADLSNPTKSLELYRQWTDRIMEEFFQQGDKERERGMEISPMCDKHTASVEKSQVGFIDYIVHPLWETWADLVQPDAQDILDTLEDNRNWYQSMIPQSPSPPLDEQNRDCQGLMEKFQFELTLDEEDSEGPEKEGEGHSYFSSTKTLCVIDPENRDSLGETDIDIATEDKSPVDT
Method in brief: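 The readout is membrane depolarisation from a cAMP-sensing CNG channel, detected with a potential dye at ex 535/em 590. Cells were HEK293-derived (endogenous PDE-IV) at 1000 cells/well, titrated up to 22.9 uM final.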

[10] = molecular target: Cytochrome P450 2C9 (Homo sapiens) (UniProt P11712); assay: qHTS Assay for Inhibitors and Substrates of Cytochrome P450 2C9 (AID 883); further: potency means the concentration at half of the fitted maximal effect; nearly all actives have a fitted effect of over 60% in size
Method in brief: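 Luminescent read-out of deoxyluciferin hydroxylation, normalized to 57uM sulphaphenazole (AC100). Reaction: 10nM enzyme, 100uM Luciferin-H (equal to KM), 25mM KPO4, 10 min compound preincubation, then 60 min with NADPH regeneration, both at 37C.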

[11] = molecular target: Cytochrome P450 3A4 (Homo sapiens) (UniProt P08684); assay: qHTS Assay for Activators of Cytochrome P450 3A4 (AID 885); further: nearly all actives have a fitted effect of over 65% in size
Method in brief: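 Activators are scored by enhanced luminescence from CYP3A4 conversion of luciferin-PPXE (25uM, equal to KM) to luciferin, after 60 min at RT with an NADPH-regenerating system.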

[12] = molecular target: Cytochrome P450 2C19 (Homo sapiens) (UniProt P33261); assay: qHTS Assay for Inhibitors and Substrates of Cytochrome P450 2C19 (AID 899); further: potency means the concentration at half of the fitted maximal effect; nearly all actives have a fitted effect of over 60% in size
Method in brief: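 Luminescence readout of luciferin formed from 10uM Luciferin-H EGE (KM level) by 5 nM CYP2C19 in 50mM KPO4. 60 min NADPH-driven reaction at 37C after 10 min compound preincubation; data scaled to 57uM ketoconazole inhibition.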

[13] = molecular target: Dual specificity protein kinase CLK4 (Homo sapiens) (UniProt Q9HAZ1); assay: qHTS Assay for Inhibitors of CDC-like Kinase 4 (Kinase-Glo Assay) (AID 1770); further: nearly all actives have a fitted effect of over 65% in size
Sequence of Dual specificity protein kinase CLK4 (Homo sapiens) (Q9HAZ1 whole entry, looked up): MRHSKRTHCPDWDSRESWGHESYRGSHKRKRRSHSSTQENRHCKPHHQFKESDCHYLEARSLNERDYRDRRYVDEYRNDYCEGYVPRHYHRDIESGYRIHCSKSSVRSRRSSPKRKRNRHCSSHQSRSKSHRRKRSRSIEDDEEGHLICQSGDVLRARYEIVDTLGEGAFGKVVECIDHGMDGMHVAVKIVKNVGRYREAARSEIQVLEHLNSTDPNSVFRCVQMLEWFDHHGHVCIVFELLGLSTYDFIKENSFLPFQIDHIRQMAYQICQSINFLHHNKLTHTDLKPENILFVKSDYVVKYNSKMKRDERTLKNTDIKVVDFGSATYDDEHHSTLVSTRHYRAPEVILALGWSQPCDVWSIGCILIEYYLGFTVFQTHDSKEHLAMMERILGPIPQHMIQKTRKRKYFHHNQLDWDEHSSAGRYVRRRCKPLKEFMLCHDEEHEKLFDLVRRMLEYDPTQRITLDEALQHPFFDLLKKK
Method in brief: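 Substrate mix (RS peptide 100 uM, ATP 1 uM) dispensed, compound pinned in, then Clk4 added to 25 nM final. Incubated 4.5 h at RT; Kinase-Glo reagent added, luminescence read after 5 min.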

[14] = molecular target: Dual specificity protein kinase CLK4 (Homo sapiens) (UniProt Q9HAZ1); assay: qHTS Assay for Inhibitors of CDC-like Kinase 4 (ADP-Glo Assay) (AID 1771); further: nearly all actives have a fitted effect of over 70% in size
Method in brief: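 Compounds are pin-transferred onto substrate mix (100 uM RS peptide, 1 uM ATP), then 25 nM Clk4 is added. After 1 hr at room temperature, ADP-Glo reagent runs 45 min, detection reagent 30 min, then luminescence is read.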

[15] = molecular target: Dual specificity protein kinase CLK4 (Homo sapiens) (UniProt Q9HAZ1); assay: qHTS Assay for Inhibitors of CDC-like Kinase 4 (ADP-FP Assay) (AID 1795);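 further: recombinant human CLK4 phosphorylating RS repeat peptide at 1 µM ATP; nearly all actives have a fitted effect of over 60% in size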
Method in brief: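 Clk4 6.25 nM; RS peptide 100 uM; ATP 1 uM; 25 mM Tris pH 7.5, 10 mM MgCl2; 1 h reaction. ADP detected via antibody/orange tracer FP displacement; TG003 positive control.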

[16] = molecular target: Ubiquitin carboxyl-terminal hydrolase 1 (Homo sapiens) (UniProt O94782); assay: Inhibitors of USP1/UAF1: Pilot qHTS (AID 504865);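 further: rhodamine fluorescence freed from ubiquitin-rhodamine substrate followed over time; top concentration of the series differs between compounds; nearly all actives have a fitted effect of over 35% in size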
Sequence of Ubiquitin carboxyl-terminal hydrolase 1 (Homo sapiens) (O94782 whole entry, looked up): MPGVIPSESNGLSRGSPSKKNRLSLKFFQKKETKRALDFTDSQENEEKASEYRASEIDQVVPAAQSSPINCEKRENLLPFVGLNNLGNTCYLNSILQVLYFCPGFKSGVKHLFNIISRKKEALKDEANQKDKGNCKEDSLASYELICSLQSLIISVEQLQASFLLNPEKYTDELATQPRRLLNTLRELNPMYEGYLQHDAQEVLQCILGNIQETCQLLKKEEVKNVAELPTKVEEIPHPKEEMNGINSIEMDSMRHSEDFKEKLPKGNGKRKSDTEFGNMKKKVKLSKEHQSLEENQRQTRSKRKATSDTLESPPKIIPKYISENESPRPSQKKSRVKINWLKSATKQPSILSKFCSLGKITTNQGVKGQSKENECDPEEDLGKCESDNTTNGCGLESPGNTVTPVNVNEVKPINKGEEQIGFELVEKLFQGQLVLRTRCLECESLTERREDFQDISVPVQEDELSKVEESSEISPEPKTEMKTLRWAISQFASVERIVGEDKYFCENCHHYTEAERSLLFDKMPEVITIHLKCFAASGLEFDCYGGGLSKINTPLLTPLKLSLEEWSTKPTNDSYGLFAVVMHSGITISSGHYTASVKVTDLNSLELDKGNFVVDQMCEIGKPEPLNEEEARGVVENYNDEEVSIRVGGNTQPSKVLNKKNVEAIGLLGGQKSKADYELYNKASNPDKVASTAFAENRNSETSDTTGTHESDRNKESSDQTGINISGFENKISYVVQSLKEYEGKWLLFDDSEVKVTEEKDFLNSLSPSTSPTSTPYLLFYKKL
Method in brief: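 In 50mM HEPES pH 7.8 containing 0.5mM EDTA, 1mM TCEP, 0.1 mg/ml BSA and 0.01% Tween-20, 1nM USP1/UAF1 is exposed to compound for 15 min, then Ub-Rho (150nM final) is added and fluorescence is read over time.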

[17] = molecular target: Rap guanine nucleotide exchange factor 3 (Homo sapiens) (UniProt O95398); assay: Confirmatory qHTS for antagonist of cAMP-regulated guanine nucleotide exchange factor 3 (EPAC1) (AID 1645880); further: nearly all actives have a fitted effect of over 55% in size
Sequence of Rap guanine nucleotide exchange factor 3 (Homo sapiens) (O95398 whole entry, looked up): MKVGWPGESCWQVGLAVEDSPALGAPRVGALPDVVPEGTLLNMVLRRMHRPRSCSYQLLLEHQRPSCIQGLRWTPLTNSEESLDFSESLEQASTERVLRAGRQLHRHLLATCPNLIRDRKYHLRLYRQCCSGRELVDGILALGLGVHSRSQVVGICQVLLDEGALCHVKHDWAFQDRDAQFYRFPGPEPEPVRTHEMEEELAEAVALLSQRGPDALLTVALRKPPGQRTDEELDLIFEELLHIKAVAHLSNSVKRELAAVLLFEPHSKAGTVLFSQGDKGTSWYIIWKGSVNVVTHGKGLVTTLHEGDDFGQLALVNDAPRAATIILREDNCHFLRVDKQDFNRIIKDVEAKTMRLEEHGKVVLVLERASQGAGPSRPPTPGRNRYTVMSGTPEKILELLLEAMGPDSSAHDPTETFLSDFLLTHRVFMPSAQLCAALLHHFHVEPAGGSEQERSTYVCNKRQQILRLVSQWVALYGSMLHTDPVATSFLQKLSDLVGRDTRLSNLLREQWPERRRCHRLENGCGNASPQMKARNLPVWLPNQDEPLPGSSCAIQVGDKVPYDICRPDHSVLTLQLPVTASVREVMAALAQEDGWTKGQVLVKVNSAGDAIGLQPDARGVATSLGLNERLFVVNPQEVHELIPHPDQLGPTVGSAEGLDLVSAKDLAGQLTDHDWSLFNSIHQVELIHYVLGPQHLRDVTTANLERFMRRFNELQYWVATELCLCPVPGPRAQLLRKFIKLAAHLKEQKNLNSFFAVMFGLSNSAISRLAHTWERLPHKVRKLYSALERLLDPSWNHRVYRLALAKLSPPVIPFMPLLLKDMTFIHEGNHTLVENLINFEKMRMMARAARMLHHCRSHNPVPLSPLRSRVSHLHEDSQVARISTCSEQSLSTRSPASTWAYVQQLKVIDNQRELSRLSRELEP
Method in brief: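 Released BODIPY-GDP fluoresces less than Rap1-bound BODIPY-GDP; the signal is followed at 480/540 nm at 5-min intervals over 30 min, after 5 min at room temperature. Reactions contain 100 nM EPAC1, 250 nM RAP1B-BODIPY-GDP and 50 uM GDP; results are normalized to ATA and DMSO.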

[18] = molecular target: Rap guanine nucleotide exchange factor 3 (Homo sapiens) (UniProt O95398); assay: Confirmatory qHTS for agonist of cAMP-regulated guanine nucleotide exchange factor 3 (EPAC1) (AID 1645881);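 further: EPAC1 catalysed release of BODIPY-GDP from Rap1B seen as fluorescence loss; nearly all actives have a fitted effect of over 75% in size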
[19] = molecular target: Rap guanine nucleotide exchange factor 4 (Homo sapiens) (UniProt Q8WZA2); assay: Confirmatory qHTS for agonist of cAMP-regulated guanine nucleotide exchange factor 4 (EPAC2) (AID 1645884);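 further: nucleotide exchange releases bodipy-GDP from Rap1 and this lowers its fluorescence; nearly all actives have a fitted effect of over 65% in size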
Sequence of Rap guanine nucleotide exchange factor 4 (Homo sapiens) (Q8WZA2 whole entry, looked up): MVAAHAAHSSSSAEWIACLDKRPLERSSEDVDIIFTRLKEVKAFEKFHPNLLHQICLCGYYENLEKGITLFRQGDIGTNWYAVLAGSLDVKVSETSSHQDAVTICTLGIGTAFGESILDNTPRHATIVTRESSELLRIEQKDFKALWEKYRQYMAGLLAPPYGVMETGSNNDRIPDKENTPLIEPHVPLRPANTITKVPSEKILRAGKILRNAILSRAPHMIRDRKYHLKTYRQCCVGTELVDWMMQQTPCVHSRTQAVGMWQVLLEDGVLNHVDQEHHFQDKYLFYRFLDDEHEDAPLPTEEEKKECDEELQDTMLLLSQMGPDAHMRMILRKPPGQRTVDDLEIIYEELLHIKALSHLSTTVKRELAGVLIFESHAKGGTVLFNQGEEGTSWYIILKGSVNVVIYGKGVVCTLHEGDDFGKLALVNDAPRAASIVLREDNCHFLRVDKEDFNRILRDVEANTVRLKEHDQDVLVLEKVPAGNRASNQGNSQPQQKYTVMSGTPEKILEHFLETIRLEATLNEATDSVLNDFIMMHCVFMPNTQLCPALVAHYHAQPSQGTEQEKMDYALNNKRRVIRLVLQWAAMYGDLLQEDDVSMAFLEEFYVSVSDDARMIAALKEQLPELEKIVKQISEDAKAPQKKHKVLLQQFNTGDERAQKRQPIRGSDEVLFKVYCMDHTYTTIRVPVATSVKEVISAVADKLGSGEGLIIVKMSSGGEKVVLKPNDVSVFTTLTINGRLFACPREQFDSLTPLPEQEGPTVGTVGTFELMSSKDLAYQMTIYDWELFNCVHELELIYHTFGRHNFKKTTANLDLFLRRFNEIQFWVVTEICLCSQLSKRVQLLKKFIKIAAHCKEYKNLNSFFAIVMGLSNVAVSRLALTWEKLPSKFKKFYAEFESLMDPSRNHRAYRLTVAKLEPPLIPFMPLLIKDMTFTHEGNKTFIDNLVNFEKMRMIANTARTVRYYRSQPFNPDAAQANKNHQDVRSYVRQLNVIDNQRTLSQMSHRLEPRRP

[20] = molecular target: Rap guanine nucleotide exchange factor 4 (Homo sapiens) (UniProt Q8WZA2); assay: Confirmatory qHTS for antagonist of cAMP-regulated guanine nucleotide exchange factor 4 (EPAC2) (AID 1645885); further: nearly all actives have a fitted effect of over 25% in size
[21] = Confirmation and Secondary Assay for Modulators of Hemoglobin Beta Chain Splicing at IVS2 705 locus (AID 930);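 further: HeLa cells stably expressing the EGFP-705 splicing reporter; GFP fluorescence per well restored by corrected splicing of the IVS2-705 intron in EGFP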
Method in brief: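 Stable HeLa line with EGFP disrupted by mutant beta-globin intron 2 (705). Overnight attachment, then 2 days of compound at 37C, 5% CO2. Signal: peak GFP intensity summed over objects 5-250 µm.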

[22] = qHTS Assay for Lipid Storage Modulators (AID 1519; calls by dose curve); settings: Drosophila S3 cells, BODIPY lipid droplet/cell ratio, laser cytometry, cells loaded with oleic acid; for activity change, negative = inhibition: at 57.5 µM (top of the series)
Method in brief: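 Cells seeded at 5,000 per well were treated with compounds over a concentration series and loaded with oleic acid (400 uM, as added). Lipid droplet fluorescence (488 nm excitation, 500-530 nm channel) was read by laser-scanning cytometry and normalized to 20 uM Triacsin C.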

[23] = Confirmation and Secondary Assay for Modulators of Hemoglobin Beta Chain Splicing at IVS2 654 locus (AID 910);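 further: HeLa cells stably carrying EGFP split by mutant beta-globin IVS2-654 intron; per-well total GFP intensity by laser scanning cytometry after 2-day treatment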
Method in brief: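 Readout: per-well total peak green fluorescence (488 nm ex, 500–520 nm em) from objects 5–250 µm, reflecting correct splicing of an EGFP-654 reporter. Compounds were applied for 2 days at 37 °C to overnight-plated HeLa EGFP-654 cells; controls were DMSO and 500 nM IVS2-654 PNA.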

[24] = measured here: cell count channel max response
[25] = measured here: lipid channel max response

Question: Which results are given for `O=c1c(-c2cc(F)cc(F)c2)nc2cncnc2n1Cc1ccccc1Cl`?
Answer: Potency [1]: > 11.4 µM (inactive); activity change, negative = inhibition [2]: 5.85% (inactive); Potency [3]: 5.01 µM (active); activity change, negative = inhibition [4]: -19.2% (inactive); activity, negative = inhibition [5]: -6.37% (inactive); Potency [6]: > 9.22 µM (inactive); Potency [7]: > 46 µM (inactive); Potency [8]: inactive; Potency [9]: inactive; Potency [10]: 3.98 µM (active); Potency [11]: inactive; Potency [12]: 1.58 µM (active); Potency [13]: inactive; Potency [14]: inactive; Potency [15]: inactive; Potency [16]: inactive; Potency [17]: inactive; Potency [18]: inactive; Potency [19]: inactive; Potency [20]: inactive

Question: With `C1CCN2C[C@H]3C[C@H](CN4CCCCC34)C2C1` (stereo not given in full) as the compound, how does the outcome [21] read?
Answer: inactive

Question: What about the activity change, negative = inhibition [22] of the same compound?
Answer: 2.4% (inactive) and 4.93% (inactive)

Question: What about the max response [22, 24] of the same compound?
Answer: 17.1% and 11%

Question: What about the max response [22, 25] of the same compound?
Answer: 19.7% and 18.8%

Question: What about the Potency [16] of the same compound?
Answer: inactive

Question: Which Potency [23] does the source give for `Nc1ncnc2c1ncn2C1OC(CO)C(O)C1O` (stereo not given) here?
Answer: inactive

Question: What about the outcome [21] of the same compound?
Answer: inactive

Question: And the activity change, negative = inhibition [22]?
Answer: 9.6% (inactive) and 14.7% (inactive)

Question: And the max response [22, 24]?
Answer: 19.8% and 38.9%

Question: And the max response [22, 25]?
Answer: 31.9% and 67.8%
